Sampled rows, rich in hits. Any-hit rate of the full collection: about 1.6%.
KCNQ2 pot: enhances the rat KCNQ2 potassium channel. 0.54% of 310,000 active. B-score at 10 µM. CHO-K1 KCNQ2, FluxOR thallium flux fluorescence; stronger effect = higher value;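 active = fluorescence ratio B-score at least 3 SD of library B-scores, with initial fluorescence B-score within 3 of them, cut at about 5.3 in these data; same plate scores as AID 2156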;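 also: B-score of peak minus minimum over baseline fluorescence ratio after K+ and Tl+ stimulus; positive B-score means potentiation of KCNQ2 with more thallium influx and brighter signal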
KCNQ2 block: inhibitors of rat KCNQ2 potassium channel; O88943; CHO-K1 KCNQ2, FluxOR thallium flux, 20 min; stronger effect = lower value; B-score at 10 µM; 1.1% of 310,000 active; AID 2156;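 active = fluorescence ratio B-score at most minus 3 library SDs, with starting brightness B-score within 2 library SDs, cut at about -5.5 in these data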
Kir21 confirm: confirmation of mouse Kir2.1 potassium channel inhibitors; shares compounds with KCNQ2 pot; Kir2.1-expressing cells, FluxOR thallium flux fluorescence; stronger effect = lower value; Tl flux remaining, % of negative control (stronger effect = lower value), % at 10 µM; 41% of 2,300 active; AID 2032;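 active = Primary-screen hit whose thallium flux fell at least 3 control SD below untreated wells in both duplicates, with normal baseline fluorescence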
HEK293 ctr: alters thallium flux in parental HEK293 cells, Kir2.1 counter-screen; shares compounds with KCNQ2 pot; FluxOR thallium flux fluorescence; 0% = unstimulated blank wells; FluxOR signal as % of negative control (100 = no effect), % at 10 µM; 19% of 2,300 active;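 active = dye signal at least 3 control SD above or below untreated wells in both duplicates, raw fluorescence within 3, either direction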;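 also: percent is based on the flux ratio of peak minus minimum fluorescence over baseline F0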
CHO-K1 ctr: counter-screen for KCNQ2 potentiators: effect in parental CHO-K1 cells. shares compounds with KCNQ2 pot. FluxOR thallium flux fluorescence; zero = vehicle mean+3SD, 100% = vehicle-minus-blank window. activity increase over 3SD of controls, % at 10 µM. 43% of 1,200 active. AID 2282;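 active = signal rise of at least 3 SD above the untreated control mean, in both duplicate wells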;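 also: counter screen of KCNQ2 potentiator hits so any rise reflects channel-independent effects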
KCNQ1 pot spec: human KCNQ1 counter-target activity of KCNQ2 potentiators. CHO KCNQ1 stable, FluxOR thallium flux fluorescence; beyond 3SD, as % of vehicle-control signal. shares compounds with KCNQ2 pot. AID 2283. 28% of 1,200 active. activation over 3SD threshold, % at 10 µM;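 active = fluorescence ratio rise of at least 3 SD of vehicle wells above their mean, in both replicate wells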
Target sequence (P51787 whole entry, looked up): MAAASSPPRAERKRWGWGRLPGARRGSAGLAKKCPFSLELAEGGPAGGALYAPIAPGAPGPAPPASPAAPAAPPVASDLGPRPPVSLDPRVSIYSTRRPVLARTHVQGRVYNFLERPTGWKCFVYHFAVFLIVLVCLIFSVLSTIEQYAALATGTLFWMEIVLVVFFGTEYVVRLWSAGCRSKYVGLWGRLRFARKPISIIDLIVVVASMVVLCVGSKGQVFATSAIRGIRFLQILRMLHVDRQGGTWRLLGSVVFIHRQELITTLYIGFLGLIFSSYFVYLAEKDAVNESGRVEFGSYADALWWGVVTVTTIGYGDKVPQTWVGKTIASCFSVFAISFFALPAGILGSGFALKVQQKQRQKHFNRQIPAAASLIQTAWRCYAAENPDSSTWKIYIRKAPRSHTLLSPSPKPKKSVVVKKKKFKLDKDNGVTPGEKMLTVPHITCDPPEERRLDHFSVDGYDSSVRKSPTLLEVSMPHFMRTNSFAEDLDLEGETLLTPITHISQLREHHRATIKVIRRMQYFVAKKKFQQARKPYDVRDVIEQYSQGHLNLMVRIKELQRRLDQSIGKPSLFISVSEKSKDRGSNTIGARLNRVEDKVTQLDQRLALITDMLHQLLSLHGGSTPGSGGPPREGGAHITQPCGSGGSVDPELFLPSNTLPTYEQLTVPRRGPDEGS
KCNQ2 pot conf: rat KCNQ2 channel potentiator confirmation | shares compounds with KCNQ2 pot | CHO-KCNQ2 cells, FluxOR thallium flux fluorescence | potentiation, less the hit threshold, % at 10 µM | 68% of 1,200 active;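 active = fluorescence ratio rising 3 SD or more over the vehicle control mean in both replicates, plus primary screen hit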;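 also: peak minus minimum thallium fluorescence divided by baseline after K/Tl stimulus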
Kir21 spec: selectivity of KCNQ2 potentiators: effect on mouse Kir2.1 | shares compounds with KCNQ2 pot | HEK293 Kir2.1, FluxOR thallium flux fluorescence | activity over 3SD threshold, % at 10 µM | 2% of 1,200 active | AID 2345;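 active = fluorescence ratio rise of at least 3 SD above the vehicle-control mean, seen in both replicates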
KCNQ2 W236L MoA: KCNQ2 potentiators acting on retigabine-insensitive rat KCNQ2 W236L mutant; AID 2558; 10% of 940 active; shares compounds with KCNQ2 pot; current increase over 3SD of negative controls (%), stronger effect = higher value, % at 25 µM; CHO KCNQ2-W236L, automated patch clamp current;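 active = current increase at least 3 SD of the untreated controls above them in both duplicate recordings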
Each line names hits and unclear results; the compound was inactive in the other large screens (follow-up assays come after a bar, where shown).

CCCCC(=O)Nc1ccc(C(N)=O)cc1	none
CC(=O)Nc1c(-c2ccccc2)nc2ccc(Cl)cn12	none (no result: KCNQ2 pot)
CCCc1nnc(SCC(=O)Nc2ccc(Cl)cc2Cl)o1	none (no result: KCNQ2 pot)
CN1CCC(N(C)C(=S)NC(=O)c2cc(-c3cccc(Br)c3)nc3ccccc23)CC1	none
CC1(C)CC(=O)C(C=NCCN2CCN(C(=S)NC3CCCCC3)CC2)=C(O)C1	none
Nc1c(C(=O)c2ccc(Br)cc2)oc2ccccc12	none
O=C(O)/C=C/C(=O)c1ccc2c(c1)CCc1ccccc1-2	KCNQ2 pot 8.6 | CHO-K1 ctr 30 | KCNQ1 pot spec inactive | KCNQ2 pot conf 35 | Kir21 spec inactive | KCNQ2 W236L MoA inactive
Oc1cc2c(cc1CN1CCc3ccccc3C1)OCO2	none
CCOc1nc(C)cc(C)c1S(=O)(=O)c1ccc(Cl)cc1	none | Kir21 confirm 52% | HEK293 ctr inactive
CCN1CCN(CCNC(=O)CSCc2nc(-c3ccc(OC)c(OC)c3)oc2C)CC1	KCNQ2 pot 10 | Kir21 confirm inactive | HEK293 ctr inactive | CHO-K1 ctr 22 | KCNQ1 pot spec inactive | KCNQ2 pot conf inactive | Kir21 spec inactive
CCCn1c(/N=C/c2ccccc2O)nc2ccccc21	none
COCCN(C(=O)COC(=O)CCS(=O)(=O)c1ccccc1)c1c(N)n(Cc2ccccc2)c(=O)[nH]c1=O	none (no result: KCNQ2 pot)
OC(COc1ccc(Cl)cc1Cl)CN1CCc2ccccc2C1 (centres undefined)	none (no result: KCNQ2 pot) | Kir21 confirm 40% | HEK293 ctr inactive
Cc1ccc(C)c(-n2c(SCC(=O)N3CCC(C(=O)O)CC3)nnc2-c2cccc(Cl)c2)c1	none (no result: KCNQ2 pot)
Cc1ccc(C)c(NC(=O)Cc2coc3cc4c(cc23)CCC4)c1	none
O=C(Cc1ccccc1)NNC(=O)C1CCCC1	none (no result: KCNQ2 pot)
Cc1cccc(C)c1NC(=O)CN(C)CC(=O)Nc1cc(Cl)ccc1C#N	none
COc1cccc(C2=NN(C(=O)c3ccco3)C(c3ccco3)C2)c1 (centres undefined)	none (no result: KCNQ2 pot)
O=C(CCNC(=O)C1CCN(S(=O)(=O)c2ccccc2)CC1)Nc1cccc(C(F)(F)F)c1	none (no result: KCNQ2 pot)
O=C(NC1CCCCC1)C1(c2ccccc2)CC1(Cl)Cl (centres undefined)	none (no result: KCNQ2 pot)
CC(=O)Oc1c(-c2ccc(Br)o2)oc2ccccc2c1=O	KCNQ2 pot 16.2 | Kir21 confirm inactive | HEK293 ctr 462.0% | CHO-K1 ctr 114.1 | KCNQ1 pot spec inactive | KCNQ2 pot conf 62.3 | Kir21 spec inactive | KCNQ2 W236L MoA inactive
CCc1ccc2c(c1)c(N=NC1=NC(=O)CS1)c(O)n2CC	KCNQ2 pot 9.69 | Kir21 confirm inactive | HEK293 ctr 224.5% | CHO-K1 ctr inactive | KCNQ1 pot spec inactive | KCNQ2 pot conf 27.9 | Kir21 spec inactive | KCNQ2 W236L MoA inactive
COc1ccccc1N1CCN(C(=O)c2ccc(C(C)(C)C)cc2)CC1	none (no result: KCNQ2 pot)
O=C(NCC1CCCCC1)c1ccc(Cl)nc1	none
CCCCn1c(N)c(N(CCOC)C(=O)C(C)Oc2ccc(Cl)cc2)c(=O)[nH]c1=O (centres undefined)	none
Cc1cccc(N2CCN(C(=O)CNC(=O)c3cccc([N+](=O)[O-])c3)CC2)c1C	none (no result: KCNQ2 pot) | Kir21 confirm inactive | HEK293 ctr inactive
O=C(COc1nncc2ccccc12)Nc1ccc(Br)cc1F	none
Fc1cccc(-c2cc3nc(-c4ccccc4)cc(N4CCC5(CC4)OCCO5)n3n2)c1	none (no result: KCNQ2 pot)
CCCCCCCCC1=NCCc2c1[nH]c1ccccc21	none (no result: KCNQ2 pot) | Kir21 confirm 20% | HEK293 ctr inactive
COc1ccc(C(C)NC(=S)NC2CCCC2)cc1OC (centres undefined)	none
NC(=O)c1cccc(N=Cc2cc(Cl)cc(Cl)c2O)c1	KCNQ2 pot 13 | Kir21 confirm inactive | HEK293 ctr inactive | CHO-K1 ctr 4.4 | KCNQ1 pot spec 31 | KCNQ2 pot conf 22 | Kir21 spec inactive | KCNQ2 W236L MoA inactive
CC(=O)Nc1cccc(NC(=O)CSc2nc(=O)n(CCN3CCOCC3)c3c2CCC3)c1	none
CCN1/C(=C\c2ccc3cc(C)ccc3[n+]2CC)Sc2cc(C)c(C)cc21	none (no result: KCNQ2 pot)
COc1ccccc1CNC(=O)CSCc1cnn(-c2ccccc2)c1-n1cccc1	none (no result: KCNQ2 pot) | Kir21 confirm inactive | HEK293 ctr inactive
Cc1ccc(-n2cc(C(=O)c3cc(Cl)ccc3O)cc(C#N)c2=O)cc1	none (no result: KCNQ2 pot)
Cc1ccc2c(c1)NC(=O)C(CC(=O)NCCCN1CCCC1=O)O2 (centres undefined)	none
Cc1cc(C)n(-c2ccc([N+](=O)[O-])cc2-c2nn[nH]n2)n1	none (no result: KCNQ2 pot)
C=CCn1c(=S)[nH]c2ccc(Br)cc2c1=O	KCNQ2 pot 5.9 | Kir21 confirm inactive | HEK293 ctr inactive | CHO-K1 ctr inactive | KCNQ1 pot spec inactive | KCNQ2 pot conf inactive | Kir21 spec inactive | KCNQ2 W236L MoA inactive
O=c1[nH]sc2ccccc12	KCNQ2 pot 6.74 | Kir21 confirm inactive | HEK293 ctr inactive | CHO-K1 ctr 8.6 | KCNQ1 pot spec inactive | KCNQ2 pot conf inactive | Kir21 spec inactive | KCNQ2 W236L MoA inactive
O=C(Nc1ccc(F)cc1)Nc1ccccc1N1CCCCC1	none
COc1cccc(-n2sc3c(c2=S)-c2cc(OC)ccc2NC3(C)C)c1	none (no result: KCNQ2 pot)
COc1cccc(CNC(=O)CSCc2cnn(-c3ccccc3)c2-n2cccc2)c1OC	none (no result: KCNQ2 pot)
COc1cccc(NC(=O)NCCCSC2CCCCC2)c1	KCNQ2 pot 6.5 | Kir21 confirm inactive | HEK293 ctr inactive | CHO-K1 ctr inactive | KCNQ1 pot spec inactive | KCNQ2 pot conf 13 | Kir21 spec inactive | KCNQ2 W236L MoA inactive
COc1ccc(-c2cc(C(F)F)n3ncc(C(=O)N4CCc5ccccc5C4)c3n2)cc1	none (no result: KCNQ2 pot)
CCC(C)c1ccc(NC(=O)c2ccco2)cc1 (centres undefined)	KCNQ2 pot 12 | Kir21 confirm inactive | HEK293 ctr inactive | CHO-K1 ctr 26 | KCNQ1 pot spec inactive | KCNQ2 pot conf 38 | Kir21 spec inactive | KCNQ2 W236L MoA inactive
CCn1c2ccccc2c2cc(NC(=O)CNCC3CCCO3)ccc21 (centres undefined)	none | Kir21 confirm 48% | HEK293 ctr inactive
Cc1[nH]n(-c2ccccc2)c(=O)c1S(=O)(=O)c1ccccc1	none (no result: KCNQ2 pot) | Kir21 confirm 28% | HEK293 ctr inactive
COc1ccc(SCC(=O)c2cc(C)c(OC(=S)N(C)C)c(C)c2)cc1	none (no result: KCNQ2 pot)
